Results on 105 compounds are retold here after ChEMBL document CHEMBL3988442, “University of Dundee, Small-Polar-MMV Screening Library” (2021).

Among all 48,000 compounds or so, about 13,000 (27%) showed an effect of 50% or more. Some of the results follow.

In this experiment the test system is Wolbachia pipientis. The experiment in a line: Anti-Wolbachia Cell-Based Screen. The note with it: 5 µM. The experiment is classed as functional. Further details: scale not given: in the data most compounds retested in dose-response had high values.
Consider `Cc1cnn(CC(C)NCc2ccc(S(C)(=O)=O)cc2)c1` (stereo not given), for which the “Percent Effect” value was 4.95%. Next, `CCN(Cc1nnsc1Cl)C(C)c1ccc(C#N)cc1` (stereo not given): 1.58%; `Cc1nn(C)c2nc(N3CCNC(=O)C3C(C)C)sc12` (stereo not given): -3.724%; `Cc1noc(C[C@@H]2COC[C@H]3CN(C(=O)C4=CCCC4)C[C@@H]23)n1`: -8.987%. In the case of `Cc1cc(C[C@@H]2COC[C@@H]2NC(=O)CN2CCc3ccccc3C2)on1`, the “Percent Effect” value is -17.37%. The same measure for `O=C(NC1CCS(=O)(=O)C1)c1ccc(SCc2cscn2)cc1` (stereo not given): -5.861%. Consider `CN1CCN(c2ccc(NCc3ccc([S+](C)[O-])cc3)cn2)CC1` (stereo not given), for which the “Percent Effect” value came out at -11.28%. Next, `NC(=O)CN1CCN(c2ccnc3c(F)ccc(F)c23)CC1`: 3.08%; `COc1cccc(CNc2nc(C)cc(C)n2)c1OC`: 34.66%.

For `CC(C)SCC(=O)N1CCc2c(nc(N(C)C)nc2N(C)C)C1`, the “Percent Effect” value is recorded as -6.369%.

As for `CN(Cc1ccccc1F)C(=O)COC(=O)c1cc(Cl)c[nH]1`, the “Percent Effect” value worked out at 87.09%.

For `Cc1cccc(=O)n1CCCNc1ncnc2c1CCNCC2`, the “Percent Effect” value was -13.78%. Next, `Clc1cccc2c3c([nH]c12)CCN(Cc1cc2n(n1)CCCNC2)C3`: -3.179%. As to `COCCCC1(C(=O)O)CCCN(Cc2ccccc2C)C1` (stereo not given), the “Percent Effect” value is on record as -5.241%. Next, `O=C(CC(F)(F)F)N1CCC2(CCCN(c3nncs3)C2)C1` (stereo not given): -11.31%. Next, `Cc1nc(C)n(CC2CCCN2c2ncnc3c2CCC3)n1` (stereo not given): -5.699%.

In the case of `CCc1nnsc1C(=O)NCCCC(CC)(CC)C1OCCO1`, the “Percent Effect” value is given as -13.99%. The same measure for `O=c1cc(CN(CCO)C2CC2)nc2ccc(Br)cn12`: 3.193%.

Consider `CCc1cccc(OC2CN(C(=O)[C@@H](N)CCSC)C2)c1`, for which the “Percent Effect” value was 3.54%.

For `COc1ccc(C(C)NCc2c[nH]nc2C)cc1OC.Cl` (stereo not given), the “Percent Effect” value is recorded as -6.737%.

For the compound `Cc1ccc(C)c(OCc2cc(C(=O)N(C)Cc3cnn(C)c3)no2)c1`, the “Percent Effect” value is listed as -13.61%. For the compound `CCS(=O)(=O)N1CCC2(CC1)CC[C@@]1(C(=O)N(C)C)CN(C)C[C@@H]21.O=C(O)C(F)(F)F`, the “Percent Effect” value is 4.402%. Take `CCOc1ccc(C(=O)CCC(=O)NCCc2nncn2CC)cc1C`: the “Percent Effect” value is on record as -15.05%. Turning to `CCc1nc(C2CCCN2c2ncc(Br)cn2)no1` (stereo not given), the “Percent Effect” value is -1.956%.

`COC(=O)CCNC(=O)C1CC(=O)N(C2CCCC2)C1` (stereo not given): the “Percent Effect” value is on record as -11.01%.

In the case of `Cc1nc(C2CCCN2C(=O)Cn2cncn2)no1` (stereo not given), the “Percent Effect” value is recorded as 83.95%. The same measure for `COCCCNC(=O)CN(C)C(C)c1nc(C)no1` (stereo not given): 131.6%; for `NC(=O)c1cnc(NC2CCN(c3ccccn3)CC2)c(Cl)c1`: -2.297%; for `Cc1ccc(CC(=O)NC2CCN(c3cccc(Cl)c3)C2)cn1` (stereo not given): -6.758%.

`O=C(O)C(F)(F)F.O=C(c1ccc[nH]1)N1CCO[C@]2(CCC[C@@H]2COc2cccnc2)C1`: the “Percent Effect” value is -3.807%. Next, `CCOc1ccc(CNCCCn2ccnc2)cc1OC`: -15.55%; `CCc1nnc2n1CCN(C(=O)c1cc3cc(C)ccc3[nH]1)C2`: 89.42%; `CS(=O)(=O)NC1CCN(C(=O)c2ccc(Br)cc2)C1` (stereo not given): 2.662%. Next, `CC(Cn1ccnc1)NC1CCN(Cc2cccc(O)c2)CC1` (stereo not given): -6.042%; `CCCC(C)(C)NC(=O)CCN1CCOC1=O`: 8.427%; `Cc1nc(NS(=O)(=O)c2cc(Br)ccc2C)no1`: -15.2%. As for `Cc1ccc(NC(=O)CNC(C)CN2CCOCC2)c(F)c1` (stereo not given), the “Percent Effect” value is given as 11.35%. The same measure for `Nc1ncc(-c2ccc(C(F)(F)F)cc2)c(C2CCCNC2)n1` (stereo not given): 52.9%; for `CN(Cc1ccco1)Cc1cnc2n1CCN(c1ccccn1)CC2.O=C(O)C(F)(F)F.O=C(O)C(F)(F)F`: 10.62%; for `Cc1nc(CN2C(=O)C[C@H]3[C@H]2CCN3C2CCOCC2)cs1.O=C(O)C(F)(F)F`: -10.54%. As to `CC(=O)N1CC2(CCN(Cc3ccc(Cl)cc3)C2)Cc2ccccc21` (stereo not given), the “Percent Effect” value was determined as 116.3%. As to `O=C(c1cccc(OC2CCCC2)c1)N1CCCC(n2cncn2)C1` (stereo not given), the “Percent Effect” value came out at -3.661%. As for `O=C(c1cccc2[nH]ncc12)N1CCCC1c1noc(C2CC2)n1` (stereo not given), the “Percent Effect” value was determined as -9.191%. Next, `CC(C)C1CN(C(=O)c2cccs2)CCS1` (stereo not given): -18.38%.

`COc1ccc(CNCC2CC2)cc1F`: the “Percent Effect” value is listed as 0.5807%. `Cc1cc(C)c(C(=O)NCCNc2ncnc3ccccc23)c(=O)[nH]1`: the “Percent Effect” value is -7.4%. Next, `c1cnn(CCNCc2csc(-c3ccsc3)n2)c1`: 8.023%; `CC(CNC(=O)Nc1cn[nH]c1)N1CCOCC1` (stereo not given): 3.391%.

For the compound `CC(CNCc1ccc(Cl)c(Cl)c1)Oc1ccccn1.Cl` (stereo not given), the “Percent Effect” value was determined as 9.6%. Next, `CN1CC(c2ccccc2)CC12CCN(C(=O)c1cccnc1)CC2` (stereo not given): -3.135%; `Cc1nnsc1CN1C[C@H]2CC[C@@H]1CN(Cc1ccccc1)C2`: 2.749%; `COCCN1CCC(NC(=O)Nc2cccc(F)c2)C1` (stereo not given): -22.85%. The same measure for `COc1ccc(N)c(N2CCN(C(C)=O)CC2)n1`: -3.558%; for `CC(C(=O)NCc1ccc2c(c1)OCCO2)n1cncn1` (stereo not given): 116.3%; for `CCc1nc(N2CCN(c3ncccc3C#N)CC2)c2cnn(C)c2n1`: -1.782%.

For the compound `O=C(C1CC(F)(F)C1)N1C[C@@H]2CN(Cc3ccsc3)CCO[C@@H]2C1.O=C(O)C(F)(F)F`, the “Percent Effect” value is reported as 8.794%. Regarding `CC(C)N1CCC(Cc2cc(-c3cccc(C(=O)O)c3)ncn2)CC1`, the “Percent Effect” value turned out to be 121.9%.

Regarding `COc1cc(C(=O)N(CCC#N)Cc2ccccn2)cc(OC)c1C`, the “Percent Effect” value is 1.954%. For the compound `Oc1cccc(CN2CCN(c3nccc(CCC(F)(F)F)n3)CC2)c1`, the “Percent Effect” value was 0.5395%. Turning to `CCN1CC2(CCN(C(=O)C(C)Oc3ccc(F)cc3Cl)CC2)CC1=O` (stereo not given), the “Percent Effect” value was -0.3825%. As for `Cc1ccc(N2CC3(COCCN(Cc4cnn(C)c4)C3)OCC2=O)s1.O=C(O)C(F)(F)F` (stereo not given), the “Percent Effect” value is -8.814%. Next, `Cc1noc([C@@H]2C[C@H]3OCC[C@H]3N(Cc3ccoc3)C2)n1`: 14.51%; `O=C(NCC1CC1)[C@H]1CN(Cc2nccs2)C[C@H]2OCC[C@@H]12.O=C(O)C(F)(F)F`: -15.61%. Next, `CN(C)[C@@H]1CO[C@H](CNC(=O)CC(C)(C)C)[C@H]1O`: -5.201%; `CCc1nc(C2CCCN2CC(=O)Nc2c(C)n[nH]c2C)no1` (stereo not given): 6.679%. Next, `CC(NCCCC#N)c1ccc(-c2cccnc2)cc1` (stereo not given): -3.574%; `CC(C)CS(=O)(=O)N1C[C@H]2C[C@H](C(=O)N3CCCC3)[C@@H](C1)O2`: 109.6%; `CCCc1nnc(NC(=O)NC2CCOc3ccccc32)s1` (stereo not given): -4.049%. Regarding `N#Cc1ccc(CN2CCOCC2)cc1`, the “Percent Effect” value is 91.68%. Next, `COc1nc2ccccc2cc1C1CC(=O)Nc2n[nH]c(C3CCC3)c21` (stereo not given): 94.97%; `COc1ccc(N2CCN(C[C@@H](C)CO)CC2=O)cc1`: -31.81%; `N#Cc1ccc(F)c(CN(CC(=O)N2CCCC2)CC2CCCO2)c1` (stereo not given): -8.762%. In the case of `O=C(c1cncnc1)N1CCCC(c2nccs2)C1` (stereo not given), the “Percent Effect” value was 117.1%. The same measure for `O=C(O)C(F)(F)F.O=C(c1ccncc1)N1CCC2(CCCN(c3ncc(F)cn3)C2)C1` (stereo not given): 105.7%. The same measure for `Cc1ncnc(NCCCN2CCCCC2CO)c1C` (stereo not given): 93.53%; for `CN(C)CCN(C)c1nc(CCc2ccccc2)nc2c1cnn2C`: 4.899%. Next, `Cc1cc(F)ccc1-n1cc(O)c(C(=O)NCC2(O)CCC2)n1`: 99.53%; `C=C(C)COc1cccc(C(=O)N(C)C(C)c2c(C)n[nH]c2C)c1` (stereo not given): -12.59%; `Cc1ccc(NC(=O)C2CCc3ccccc3N2)cc1` (stereo not given): -1.128%. On to `COc1cc(N2C[C@@H]3COC[C@]3(C(=O)NCc3ccccn3)C2)ncn1`, for which the “Percent Effect” value is listed as -14.4%.

Consider `O=S(=O)(N1CCCCC1)N1CCC(Oc2cnccn2)CC1`, for which the “Percent Effect” value is 106.7%.

On to `CN1CCCc2c1nc1c(c2N)CCC1`, for which the “Percent Effect” value was found to be 99.68%. Regarding `COc1cc(F)c(CN2CC[C@@](O)(C3CC3)[C@H](C)C2)cc1OC`, the “Percent Effect” value is reported as 9.055%. Next, `Cc1cc(C)n(Cc2cc(C(=O)N3CCCC3c3nccs3)n[nH]2)n1` (stereo not given): 147.1%; `Cn1cnc2c1CCN(Cc1csc(C3CCCC3)n1)C2`: 102.6%. As for `CNC(=O)c1ccc(NC(=O)NC(C)c2cc(C)oc2C)c(C)c1` (stereo not given), the “Percent Effect” value is on record as -1.593%. Next, `Cc1cc(C(=O)N(C)CCCn2cccn2)nc(N)n1`: 99.09%; `CS(=O)(=O)N1CC[C@]2(O)CCN(c3cc(C#N)ccn3)C[C@@H]2C1`: -2.197%; `CCCS(=O)(=O)N1Cc2nccn2CC(CN2CCCC2)C1.O=C(O)C(F)(F)F` (stereo not given): -1.434%. The same measure for `CCS(=O)(=O)NCC(=O)N1CC2(CCCC2)c2c(F)cccc21`: -9.992%; for `CC(C)CC(=O)N1CCCn2cnc(CNS(C)(=O)=O)c2C1`: 117%; for `O=C(C1CCOC1)N1CCC(OCc2ccccc2)CC1` (stereo not given): 104.9%.

Consider `COc1cccc(CC2CCCN2CCCC#N)c1` (stereo not given), for which the “Percent Effect” value is 4.783%. The same measure for `CN(Cc1ccco1)C(=O)CN1CCCCC1Cn1cccn1` (stereo not given): 4.659%; for `Cc1ccccc1-n1cc(CNc2ncnc3c2CCNCC3)cn1`: 113.8%. For `O=C(NCC(=O)N1CCCCC1)c1ccc(Cl)cc1I`, the “Percent Effect” value worked out at -12.84%. `CC(C)(C)OC(=O)CNC(=O)CCc1nnc(-c2ccsc2)o1`: the “Percent Effect” value is on record as -11.15%.

As to `CCN1CCN(C2CCN(Cc3nnc(C(C)(C)C)o3)CC2)C1=O`, the “Percent Effect” value is listed as -3.577%. Regarding `CCc1nc(NS(=O)(=O)c2ccc(F)cc2C)no1`, the “Percent Effect” value is on record as -5.54%. Take `c1ccc(Cn2cc(CNc3ncnc4c3CCNCC4)cn2)cc1`: the “Percent Effect” value is on record as 100.8%.

For the compound `CNC(=O)c1cccc(CCNc2ncc(Br)cn2)c1`, the “Percent Effect” value was -10.19%.

In the case of `O=C(NCc1ccccc1F)NC1CCCN(c2ncccn2)C1` (stereo not given), the “Percent Effect” value was 7.135%. Next, `COCCN1CCC(CN(CC2CCCO2)C(=O)CCC(F)(F)F)CC1` (stereo not given): 140.7%.

In the case of `Cc1c(CN2CCCC2(C)C(=O)N2CCOCC2)cnn1C` (stereo not given), the “Percent Effect” value came out at 169.3%.

For `CCCN(CCC)S(=O)(=O)NCCc1cc(C)ccc1OC`, the “Percent Effect” value is reported as -23%.
